# Counter-ions that a name gives are not always drawn.
# Key:
# Assay in all cases: Euclidean distance of Cell Painting phenotypic profile (signed KS, 77 features) to DMSO centroid (dimensionless distance); 5 or 10 uM (library dependent); higher = stronger phenotypic change vs DMSO (phenoactivity)
# Details in all cases: 48 h
# 786-O = system: 786-O
# Summary of the method: (§1)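 Five cancer lines, together with a healthy fibroblast line, received library compounds for 48 h at a library-dependent 10 or 5 uM and 0.1% DMSO final. Harmony then derived 77 features from confocal 20X images (9 fields/well) of the stained cells, scoring each as a signed Kolmogorov-Smirnov statistic against same-plate vehicle wells. After plate-position correction, correlation weighting and replicate averaging at the top dose, phenoactivity was taken as each profile's Euclidean distance to the median vehicle profile.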
# A549 = system: A549
# Summary of the method: as §1
# DU145 = system: DU145
# Summary of the method: as §1
# FB = system: FB
# Summary of the method: as §1
# HEPG2 = system: HEPG2
# Summary of the method: as §1
# OVCAR4 = system: OVCAR4
# Summary of the method: as §1
SMILES,Euclidean distance (786-O),Euclidean distance (A549),Euclidean distance (DU145),Euclidean distance (FB),Euclidean distance (HEPG2),Euclidean distance (OVCAR4)
Nc1nc2c(ncn2COCCO)c(=O)[nH]1 [Aciclovir],1.1,1.17,1.08,1.32,1.25,1.37
CC[C@H]1OC(=O)[C@H](C)[C@@H](O[C@H]2C[C@@](C)(OC)[C@@H](O)[C@H](C)O2)[C@H](C)[C@@H](O[C@@H]2O[C@H](C)C[C@H](N(C)C)[C@H]2O)[C@](C)(O)C[C@@H](C)CN(C)[C@H](C)[C@@H](O)[C@]1(C)O [Azithromycin Dihydrate],1.29,1.33,1.5,1.18,1.71,1.15
Nc1c(Br)cc(Br)cc1CN[C@H]1CC[C@H](O)CC1 [Ambroxol],1.17,0.59,0.867,0.611,0.645,0.78
CSc1nc2cc(Cl)c(Oc3cccc(Cl)c3Cl)cc2[nH]1 [Triclabendazole],1.55,0.638,1.65,1.07,1.43,0.772
C[C@H](O)[C@H](O)[C@H]1CNc2[nH]c(N)nc(=O)c2N1 [Sapropterin Dihydrochloride],0.821,0.501,0.871,0.819,0.542,0.643
Clc1ccc(Nc2nnc(Cc3ccncc3)c3ccccc23)cc1 [Vatalanib (PTK787) 2HCl],1.01,1.05,1.47,1.53,1.42,1.29
COc1cc(OC)c(C(=O)CCCN2CCCC2)c(OC)c1 [Buflomedil HCl],1.46,1.05,0.962,1.04,0.715,1.18
Nc1nc(Cl)nc2c1ncn2[C@H]1C[C@H](O)[C@@H](CO)O1 [Cladribine],2.58,3.28,2.27,3.14,2.67,3.21
O=c1cc(N2CCOCC2)oc2c(-c3ccccc3)cccc12,1.73,1.09,1.16,1.79,1.66,2.16
CCOc1nc2cccc(C(=O)OCc3oc(=O)oc3C)c2n1Cc1ccc(-c2ccccc2-c2noc(=O)[nH]2)cc1 [Azilsartan Medoxomil],0.852,1.33,0.487,0.689,0.927,0.929
COc1ccnc(C[S+]([O-])c2nc3cc(-n4cccc4)ccc3[nH]2)c1C (centres undefined) [Ilaprazole],1.22,1.57,1.17,1.23,0.928,1.27
C[N+]1(C)[C@@H]2CC[C@H]1C[C@@H](OC(=O)C(O)c1ccccc1)C2 (some centres undefined) [Homatropine Methylbromide],0.885,1.85,1.26,1.47,0.52,0.995
CS(=O)(=O)OCCCCOS(C)(=O)=O [Busulfan],1.22,0.648,0.667,0.953,0.977,1.95
NC(=O)C(c1ccccc1)(c1ccccc1)[C@@H]1CCN(CCc2ccc3c(c2)CCO3)C1 [Darifenacin HBr],1.59,0.89,0.786,1.4,1.11,1.04
Cn1cc(-c2ccc3nnc(C(F)(F)c4ccc5ncccc5c4)n3n2)cn1,0.466,2.03,0.962,1.2,0.706,1.08
COc1nc2ccc(Br)cc2cc1[C@@H](c1ccccc1)[C@@](O)(CCN(C)C)c1cccc2ccccc12 [Bedaquiline],1.63,1.17,1.33,0.823,0.496,0.927
COc1ccc(C2OCC3C(c4cc(OC)c(OC)c(OC)c4)OCC23)cc1OC (centres undefined) [Magnolin],0.904,0.78,1.05,1.02,0.56,0.966
O=c1ncn2nc(Sc3ccc(F)cc3F)ccc2c1-c1c(Cl)cccc1Cl,1.78,0.873,1.38,1.63,1.25,1.55
CCN(c1cc(-c2ccc(CN3CCOCC3)cc2)cc(C(=O)NCc2c(C)cc(C)[nH]c2=O)c1C)C1CCOCC1 [Tazemetostat (EPZ-6438)],0.99,1.2,0.651,0.92,0.489,1.16
CCCCC1=NC2(CCCC2)C(=O)N1Cc1ccc(-c2ccccc2-c2nnn[nH]2)cc1 [Irbesartan],1.03,0.928,0.351,0.966,0.777,1.79

SMILES,Euclidean distance (786-O),Euclidean distance (A549),Euclidean distance (DU145),Euclidean distance (FB),Euclidean distance (HEPG2),Euclidean distance (OVCAR4)
O=C(/C=C\n1cnc(-c2cc(C(F)(F)F)cc(C(F)(F)F)c2)n1)N1CC(F)(F)C1,3.83,3.69,3.2,2.48,3.62,4
CN1CCC(=C2c3ccccc3CCn3c(C=O)cnc32)CC1 [Alcaftadine],1.07,0.581,1.26,1.66,0.597,1.22
CCN1C[C@H](C)n2c(c(O)c3c(=O)n(Cc4ccc(F)c(Cl)c4)nc(C(=O)NC)c32)C1=O,1.08,0.61,1.05,0.927,0.645,1
Nc1ccn([C@@H]2CS[C@H](CO)O2)c(=O)n1 [Lamivudine],0.725,0.508,0.589,1,1.07,0.623
O=c1ccc2ccccc2o1 [Coumarin],1.02,0.975,1.08,1.25,0.824,1.2
N[C@H](CO)C(=O)O [(R)-Serine],1.31,1.48,0.909,0.797,0.786,1.43
O=C(O)c1ccc(C=C2SC(=S)N(c3cccc(C(F)(F)F)c3)C2=O)cc1,0.542,0.983,0.711,0.939,0.977,1.56
O=C(O)c1cc(O)c(O)c(O)c1 [Gallic acid],1.13,0.673,0.909,1.31,0.825,0.935
C[C@](N)(Cc1ccc(O)c(O)c1)C(=O)O [Methyldopa],1.49,0.734,1.09,0.909,0.55,0.729
Cc1cn([C@H]2C=C[C@@H](CO)O2)c(=O)[nH]c1=O [Stavudine (d4T)],1.64,1.46,0.564,0.969,0.716,1.06
COc1ccccc1OCC(O)COC(N)=O (centres undefined) [Methocarbamol],1.4,0.507,1.06,0.751,1.83,0.907
C[C@H](NC(=O)[C@@H](O)c1cc(F)cc(F)c1)C(=O)N[C@@H]1C(=O)N(C)c2ccccc2-c2ccccc21,1.22,1.36,1.05,0.939,0.864,1.42
O=C(Oc1cc(S(=O)(=O)c2ccccc2)ccc1[N+](=O)[O-])c1ccc(Cl)cc1,1.76,1.8,1.4,1.14,1.96,1.27
CS(=O)(=O)c1ccc([C@@H](O)[C@@H](CF)NC(=O)C(Cl)Cl)cc1 [Florfenicol],1.1,0.738,0.807,1.12,0.739,0.76
COc1ccc(-c2cc(=O)c3c(OC)c(OC)c(OC)c(OC)c3o2)cc1OC [Nobiletin],0.695,0.706,1,0.95,1.47,0.897
C#CCN(C)Cc1ccccc1 [Pargyline hydrochloride],1.39,0.874,1.18,1.16,0.696,1.43
CNC(=O)c1ccc(N2C(=S)N(c3cnc(C#N)c(C(F)(F)F)c3)C(=O)C23CCC3)cc1F,1.4,1.24,0.954,0.828,1.01,1.16
CC1=C(C(=O)O)N2C(=O)[C@@H](NC(=O)[C@H](N)C3=CCC=CC3)[C@H]2SC1 [Cefradine],0.837,0.567,0.805,1.14,0.578,0.907
N=C(N)Nc1ccc(C(=O)Oc2ccc3cc(C(=N)N)ccc3c2)cc1 [Nafamostat Mesylate],1.58,1.62,1.06,1.02,0.93,1.24
